Screening data (PubChem BioAssay)
Pf Dd2 inh: inhibitors of Plasmodium falciparum Dd2 growth; P. falciparum Dd2 growth, SYBR Green, 72 h; Potency, µM (series often up to 28.9 µM), for inactives: at the top dose activity, negative = inhibition, hits mostly inhibitors; 120,000 tested, 4.3% active; AID 1347417; active = well fitted inhibition curve with a large enough effect;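 also: plate controls were DMSO vehicle for no effect and reference drug for full effect; nearly all actives have a fitted effect of over 65% in size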
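Infected erythrocytes (Dd2, 0.3% parasitemia, 2.5% hematocrit final) are added to compound in RPMI-1640/Albumax II medium, grown 72 h at 37C in low oxygen, then lysed with saponin/Triton-X containing SYBR Green and read by fluorescence.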
* hit, by the source's call; i = inactive; [ ] = another dose, or the depositor's remark. The entries come from a sample that favours hits as a whole. Potency is read from the fitted curve at half-maximal effect.

SMILES	Pf Dd2 inh
Cc1ccc(S(=O)(=O)Nc2ccc(C)n(CC(=O)N3CCOCC3)c2=O)cc1	5.8%
Cc1ccc(F)cc1S(=O)(=O)N1C[C@@H](F)C[C@H]1C(=O)N1CCc2ccccc2C1	i
COc1cccc(S(=O)(=O)N2CCC3(CC2)CC(CC(=O)NC2CC2)CCO3)c1 (centres undefined)	21.4%
O=C(NC[C@H]1OC[C@@H](NCc2ccccn2)[C@@H]1O)Nc1ccccc1	-21.0%[44.1 µM]
Cc1cc(C)n(-c2ccc(F)cc2CN2CCCC(CO)(Cc3ccccc3)C2)n1 (centres undefined)	8.91µM*
CCCn1ccc2sc(C)c(C(=O)NCc3ccc(C)cc3)c2c1=O	i
COCC(=O)N[C@H]1C[C@@H](CO)N(Cc2ccc(Br)o2)C1	-6.1%
COc1ccc(OC)c(CNC(=O)C2Cn3cccc3C(=O)N2CC(C)C)c1 (centres undefined)	i
CCc1nc2c(c(-c3ccc(Cl)cc3)n1)CN(Cc1ccc(OC)cc1)CC2	11.2µM*
O=C(c1cccnc1OC1CCN(Cc2ccccn2)C1)N1CCOCC1 (centres undefined)	i
CN1[C@@H](CCC(=O)N2CCOCC2)CNC(=O)[C@@H]2[C@H]1CCN2Cc1cccc(OC(F)(F)F)c1	-10.8%
COc1ccc(OC)c(NC(=O)c2oc3c(c2C)-c2nn(Cc4ccc(Cl)cc4)cc2CC3)c1	10µM*
Cc1nn2c(=O)cc(COC(=O)c3ccc(C(C)(C)C)cc3)nc2s1	18.0%
CSc1ccc(NC(=O)c2cc(-c3ccc[nH]3)n[nH]2)cc1	12.6µM*
O=C1CC2(CCN([S+](=O)([O-])c3cccc(C(F)(F)F)c3)CC2)Oc2ccccc21	i
COc1cc2c(cc1OC)C(CNC(=O)c1cccs1)N(C(=O)Nc1ccccc1F)CC2 (centres undefined)	i
Cc1ccc(COC(=O)c2[nH]c3c(c2C)C(=O)CC(c2ccc(Cl)cc2)C3)cc1 (centres undefined)	-6.3%
COc1ccc2c(CNCc3cccs3)c(C(=O)O)n(Cc3ccc(F)cc3)c2c1	-2.6%
Cc1nc(CCNc2nc(-c3ccccn3)nc3c2c(C)nn3C)no1	i
CN(C)c1ccc(C(=O)N2CCCC(COc3ccccc3C(=O)N3CCCC3)C2)cc1 (centres undefined)	6.31µM*
CN(C)C(=O)c1cccnc1OC1CCN(S(=O)(=O)c2cccc(C(F)(F)F)c2)C1 (centres undefined)	-12.9%
O=C(c1ccccc1Cl)N1CCC(c2nc3ccccc3s2)CC1	88.2%
COCCOc1ccc2c(n1)CCN(C(=O)Cc1ccccc1)C2	-22.3%
CNC(=O)C1CCC(Cn2c(=O)c3sccc3n(CC(=O)N3CCCCC3C)c2=O)CC1 (centres undefined)	-3.4%
CC(C)Oc1ccc(CNC(=O)c2ccc3c(c2)nc2n3CCCCC2)cc1	-14.9%
SMILES	Pf Dd2 inh
Cc1nc([C@H]2CCN(Cc3ccc(F)cc3F)C[C@H]2NC(=O)CN(C)C)n[nH]1	-23.0%
O=C(NCc1ccccc1)C1CCC(=O)N1C1CCNCC1 (centres undefined)	10.8%
CCN1CC(c2ccccc2)CC2(CCN(C(=O)c3cnccn3)CC2)C1 (centres undefined)	-21.3%
CCOc1ccc2c(n1)CCN(C(=O)c1ccc(OC)cc1)C2	-7.5%
O=C(COc1cccc(-c2nnc3n2CCCC3)c1)Nc1ccc(Cl)cc1F	-29.2%
Cc1cc(CNC(=O)c2cccc(F)c2F)c2[nH]c(C)c(C)c2c1	10µM*
Cc1cn2nc(C(=O)Nc3ccc(N(C)C)cc3)cc2c(N(C)Cc2ccccc2)n1	0.794µM*
O=C(NCCC1CCN(C(=O)Nc2ccc(F)cc2F)CC1)C1CCCC1	-18.8%
COc1ccccc1CCN1Cc2cc(NC(=O)Cc3cccs3)ccc2OC(C)C1=O (centres undefined)	11.2µM*
COc1ccc(/C=C/C(=O)Nc2cccc(F)c2)cc1	i
CC(C)(C)c1cnc([C@@H]2COCCN2Cc2ccccc2O)[nH]1	2µM*
O=C(c1nc(-c2cc(Cl)cc(Cl)c2)c2ccccn12)N1CCCC1	2.1%
Cc1cc(C)c([S+](=O)([O-])c2nnn3c2nc(N2CCC(F)CC2)c2ccccc23)c(C)c1	11.2µM*
CN1Cc2ncnc(NCCc3ccccc3)c2CN(c2ccc(Cl)cc2)C1=O	-25.3%
CC1(C)C(=O)N(Cc2ccccc2)[C@H]2CN(Cc3cccc(C(=O)O)c3)C[C@H]2[S+]1(=O)[O-]	33.0%
COCCOCC(=O)N1CC(Oc2ccc(-c3noc(-c4ccccc4)n3)cc2)C1	-16.9%
N#Cc1ccc(CN2CCc3ncc(C(=O)NCCOc4ccccc4)n3CC2)cc1	13.5%[44.1 µM]
COCC(=O)N[C@H](C)c1onc(-c2cccnc2)c1C(=O)O	-20.1%[44.1 µM]
COc1ccc(C)cc1NC(=O)N1CCCC1c1nncn1C1CCCC1 (centres undefined)	-22.2%
N#Cc1ccccc1CN1CCNc2nc(CNCc3ccc4c(c3)OCO4)n(Cc3ccccc3)c2C1=O	6.31µM*
CN1C(=O)[C@H]2CN(Cc3cn[nH]c3-c3cccs3)C[C@H]2C1=O	i
CNC(=O)[C@@H]1C[C@H](Oc2ccccc2)CN1C(=O)Cn1nc(C)cc1C	-10.4%
CC(C)(C)C(=O)N[C@H]1CO[C@H]2[C@@H]1OC[C@@H]2Nc1nccc(-c2cccc(C#N)c2)n1	i
O=C1CCCCC(Cc2ccccc2)(C(=O)NCCc2ccccc2)N1 (centres undefined)	-19.0%
Cc1cccc(-c2cccc(NC(=O)C3CCCN(Cc4cnc(C)nc4)C3)c2)c1 (centres undefined)	-21.9%
SMILES	Pf Dd2 inh
Cc1cccc(-c2nc(C3CC(=O)N(c4ccc(F)c(Cl)c4)C3)no2)c1 (centres undefined)	55.3%
O=C(c1cc(-c2cccs2)[nH]n1)N1CCc2c(nc3cc(-c4ccccc4)[nH]n3c2=O)C1	-22.1%
C#CCN(C)C(=O)C[C@@H]1c2nc(NC(=O)COC)sc2C[C@@H]2[C@](C)(CO)[C@H](O)CC[C@]21C	0.9%
NC(=O)c1cccc(CN2CCC3(Cc4ccccc4N(C(=O)C4CCCC4)C3)C2)c1 (centres undefined)	-22.9%
CNC(=O)c1c(NC(=O)/C=C/c2ccccc2Cl)sc2c1CCC2	-16.5%
COCCOCC(=O)N1CCCN(S(=O)(=O)c2ccccc2)CCC(=O)NCC1	13.7%
Cc1cc(C(=O)NCc2ccc(F)cc2)c2c(C3CCNC3)noc2n1 (centres undefined)	14.9%
O=C([C@@H]1C[C@H](Oc2cccnc2)CN1C(=O)c1cnccn1)N1CCCC1	13.7%
COc1ccc(-c2nc3c(c(-c4ccccc4)n2)CN(C(=O)c2ccccc2Cl)CC3)cc1	10µM*
COc1ccc(C(=O)N2CCc3ccc(C(=O)NCc4cccs4)cc32)cc1	-18.5%
CN1[C@@H](CCC(=O)Nc2ccccc2)CNC(=O)[C@@H]2[C@H]1CCN2Cc1ccc(C(F)(F)F)cc1	i
CCCCCOC(=O)c1ccc(Nc2nc(C(=O)OCC)nc3ccccc23)cc1	5.2%
COc1cc(NC(=O)c2oc3c(c2C)-c2nn(Cc4cccc(Cl)c4)cc2CC3)cc(OC)c1	-27.7%
CCN(CC)C(=O)Cc1cccn1-c1ccc(Cl)cc1	-32.4%
Cc1ccc(C(=O)Nc2cccn3nc(C4CCC4)nc23)cc1C	i
CCc1nc2c(c(-c3ccc(Cl)cc3)n1)CCN(C(=O)c1ccccc1OC)CC2	i
CC(=O)N1C[C@@H]2CCCN3CCC[C@@H]([C@H]23)[C@H]1CCCC(=O)NC(C)C	i
Cc1ccc(NC(=O)C2CCN(c3nnc(C)c4c(C)n(-c5ccccc5)nc34)CC2)c(Cl)c1	40.8%
